# CYP2C9 inhib: blockers of cytochrome P450 2C9 activity – biochemical, luminescence, ADME assay, primary screen. CYP2C9 Supersomes, luciferin-H conversion. P11712. AID 777, 2007. 96,000 compounds, 20% hits. inhibition, % at 5 µM;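 active means blocking of liver enzyme CYP2C9 beyond about 50% at 5 µM, limit read from the data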
# CYP2C9 act: human CYP2C9 activators, primary screen, biochemical, luminescence. Cytochrome P450 2C9 (Homo sapiens), P11712. recombinant CYP2C9, luciferin-H conversion; stronger effect = higher value; factor 1 = untreated enzyme, 0 = blocked. activation factor at 5 µM. 96,000 compounds, 1.4% hits. AID 1024, 2008;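 active means activation factor of 2 or more for CYP2C9 at a 5 µM dose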;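 further: 0 = sulfaphenazole-blocked wells and 1 = vehicle-only wells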
# PostGolgi yeast: phenotypic screen on post-Golgi transport, primary screen. AID 739, 2007. 98,000 compounds, 0.9% hits. inhibition, % at 10 µM. post-Golgi transport phenotypic cell assay;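 further: yeast cells grown in 1536-well plates; yeast grown about 18 h at 30C before absorbance read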
# PostGolgi ctrl: growth inhibition of yeast control strain, primary screen, counter-screen for post-Golgi transport modulator project | efflux-deficient yeast background strain, growth absorbance A615, 16 h | inhibition, % at 10 µM | 98,000 compounds, 5% hits | AID 738, 2007
# CYP2C19 inh: blockers of cytochrome P450 2C19 activity – biochemical, luminescence, ADME assay, primary screen; P33261; CYP2C19 Supersomes, luciferin-H EGE luminescence, 30 min; inhibition, % at 5 µM; 96,000 compounds, 21% hits; AID 778, 2007;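 active means CYP2C19 inhibition above a set limit at 5 µM in the primary screen, cut at about 50% in these data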;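 further: plate controls were negative control wells for no effect and 2.5 mM tranylcypromine positive control for full effect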
# Target sequence (P33261 whole entry, looked up): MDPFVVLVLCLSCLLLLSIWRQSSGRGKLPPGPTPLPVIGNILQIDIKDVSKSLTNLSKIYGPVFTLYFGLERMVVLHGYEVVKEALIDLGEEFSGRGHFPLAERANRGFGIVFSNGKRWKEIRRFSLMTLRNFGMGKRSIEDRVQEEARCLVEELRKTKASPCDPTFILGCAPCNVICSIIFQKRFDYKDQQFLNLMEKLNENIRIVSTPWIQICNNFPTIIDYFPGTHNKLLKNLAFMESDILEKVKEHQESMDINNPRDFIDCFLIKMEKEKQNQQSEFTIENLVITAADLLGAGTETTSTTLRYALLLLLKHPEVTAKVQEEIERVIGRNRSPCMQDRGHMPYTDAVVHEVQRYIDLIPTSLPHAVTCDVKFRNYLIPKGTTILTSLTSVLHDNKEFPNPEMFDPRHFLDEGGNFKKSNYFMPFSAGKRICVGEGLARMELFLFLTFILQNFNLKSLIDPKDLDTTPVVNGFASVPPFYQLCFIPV
# CYP2C19 activ: human CYP2C19 activators, primary screen, biochemical, luminescence; AID 1025, 2008; activation factor at 5 µM; 96,000 tested, under 10 active; recombinant CYP2C19, luciferin-H EGE luminescence; stronger effect = higher value; 0 = fully inhibited enzyme, 1 = untreated enzyme; Cytochrome P450 2C19 (Homo sapiens), P33261;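 active means activation factor of at least 2 at 5 µM in the primary screen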;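 further: 0 = wells with 2.5 mM tranylcypromine and 1 = vehicle-only wells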
# An asterisk follows results filed as active; nt = no result given. Most compounds without a hit are left out; they make up all but 32% or so of the library. Unless noted, no stated cut-off is given here; in the data, active means inhibition above about 30%; inactive means the rest.
SMILES,CYP2C9 inhib,CYP2C9 act,PostGolgi yeast,PostGolgi ctrl,CYP2C19 inh,CYP2C19 activ
Cc1ccccc1Cn1cnc2c(cnn2C(C)(C)C)c1=O,27,0.7,8,1,68*,0.3
CCn1c(SCC(=O)c2ccccc2)nnc1-c1ccoc1C,54*,0.5,4,0,97*,0
Cc1ccc(NC2SC(=O)N(CC(=O)O)C2=O)cc1 (configuration not stated),61*,0.4,4,2,-6,1.1
Cc1ccc(N/N=C/c2c(O)cc(C)oc2=O)cc1,50*,0.5,24,2,37,0.6
CSc1ccccc1NC(=O)c1cc(C)on1,-143,2.4*,-2,12,18,0.8
Cc1ccc(Cn2c(CN3CCOCC3)nc3c2c(=O)n(C)c(=O)n3C)cc1,nt,nt,4,1,nt,nt
CC1CCN(c2ccc(C(=O)NCCc3ccccc3)cn2)CC1,67*,0.3,12,9,11,0.9
c1cc2c3c(cccc3c1)NC1(CCCCC1)N2,52*,0.5,2,4,72*,0.3
COc1ccc(C2C(C#N)=C(N)Oc3c2c(C)nn3-c2ccccc2)cc1Cn1nc(C)c([N+](=O)[O-])c1C (configuration not stated),85*,0.2,-5,4,31,0.7
Clc1ccccc1OCc1nc(-c2ccccn2)no1,22,0.8,13,14,85*,0.2
COc1ccc(-n2c(SCC(N)=O)nc3nc4c(cc3c2=O)COC(C)(C)C4)cc1,8,0.9,-5,6,-5,1
COc1ccccc1CNC(=O)COC(=O)c1cnccn1,4,1,-1,-7,67*,0.3
COCCn1c(C)cc(C(=O)COC(=O)c2ccc(N3CCCC3=O)cc2)c1C,-15,1.2,5,12,6,0.9
N#Cc1c(N)nc2c(c1N)CC(=O)N2c1ccccc1-c1ccccc1,87*,0.1,2,3,96*,0
O=C(c1ccccc1)c1ccc2ccccc2n1,-31,1.3,-3,-1,69*,0.3
C=CCn1c(-c2ccccc2)ccc(C#N)c1=O,14,0.9,-3,15,18,0.8
O=C(C1CCC1)N1CCC(c2nc3c(nnn3Cc3c(F)cccc3Cl)c(=O)[nH]2)CC1,71*,0.3,3,-3,18,0.8
CCCNS(=O)(=O)c1ccc(NC(=O)c2cccnc2)cc1,98*,0,5,24,38,0.6
C#CC(C)(CC)NC(=O)c1cc(OC)c(OC)c(OC)c1 (configuration not stated),-12,1.1,2,-10,-9,1.1
CC(=O)c1c(C)[nH]c(C(=O)OC2CCCCC2=O)c1C (configuration not stated),18,0.8,7,4,26,0.7
COc1cccc(Cn2cnc3c(NS(=O)(=O)c4ccc(Cl)cc4)c(C)c(C)cc32)c1,37,0.6,8,5,10,0.9
Cc1nc(NC(=O)CN(C)S(=O)(=O)c2ccc(Br)cc2)sc1C,67*,0.3,-5,11,94*,0.1
O=C1C2C3C=CC(C3)C2C(=O)N1c1ccncc1 (configuration not stated),28,0.7,0,1,15,0.8
O=C(NCc1ccccc1)NC1CCCCC1,-5,1,10,-1,22,0.8
CCOC(=O)c1nnn(-c2nonc2-n2cccc2)c1CCl,68*,0.3,-1,17,23,0.8
SMILES,CYP2C9 inhib,CYP2C9 act,PostGolgi yeast,PostGolgi ctrl,CYP2C19 inh,CYP2C19 activ
CC(=O)Nc1ccc(NS(=O)(=O)c2ccc3ccccc3c2)cc1,75*,0.3,-6,4,99*,0
Cc1ccc(NC(=O)CSc2nc3ccccc3c(=O)n2CCCC(=O)N2CCCC2)cc1,44,0.6,-12,6,55*,0.5
C=CCNC(=S)NNC(=O)COc1cccc(Cl)c1,10,0.9,-5,3,60*,0.4
Cc1cc(C(F)F)n2ncc(C(=O)NC3CCCCCC3)c2n1,9,0.9,-7,9,9,0.9
Cc1cccc(/C=C2\CS/C(=C\c3cccc(C)c3)C2=O)c1,-28,1.3,-8,0,1,1
CC1=C(SCCC#N)S/C(=C2\SC(C)=C(SCCC#N)S2)S1,-2,1,15,-7,-4,1
COc1cc(OC)c(C2SCCN2S(=O)(=O)c2ccc(F)cc2)cc1OC (configuration not stated),32,0.7,1,7,60*,0.4
O=C(Nc1ccccc1C(=O)N1CCOCC1)C1COc2ccccc2O1 (configuration not stated),-3,1,-2,-2,15,0.8
COc1ccc(-c2noc(C(C)n3nc(C)c([N+](=O)[O-])c3C)n2)cc1OC (configuration not stated),59*,0.4,2,8,25,0.8
O=c1[nH]c(SCc2nc3c(cnn3-c3ccccc3)c(=O)[nH]2)nc2ccccc12,44,0.6,-5,17,41,0.6
CCOC(=O)c1oc2ccc(S(=O)(=O)n3nc(-c4ccc(Cl)cc4)cc3N)cc2c1C,99*,0,4,7,16,0.8
CSc1cccc(NC(=O)c2cnccn2)c1,-77,1.8,7,1,8,0.9
CCOc1ccc(N2C(=O)c3cccnc3C2Nc2ccc(Cl)cc2)cc1 (configuration not stated),27,0.7,-3,14,46,0.5
CCOC(=O)c1c(C)[nH]c(C)c1C(=O)COC(=O)CNC(=O)c1ccc(OCC)cc1,26,0.7,21,-2,53*,0.5
Cc1ccccc1C(=O)NCc1nnc(SCC(=O)N2c3ccccc3Sc3ccccc32)n1C,-3,1,-7,13,23,0.8
COc1cccc(NC(=O)c2nc3nc(C)cc(C(F)F)n3n2)c1,0,1,2,3,4,1
CCOC(=O)C1CCN(C(=O)Cc2c(F)cccc2Cl)CC1,21,0.8,-3,16,30,0.7
Cc1ccc(S(=O)(=O)N2CCN(C(=O)COc3ccc(-c4nnco4)cc3)CC2)cc1,30,0.7,12,0,10,0.9
COc1cccc(C(=O)CSc2nnnn2C)c1,1,1,-3,3,72*,0.3
O=C1CN=C(Nc2cccc(C(F)(F)F)c2)N1C1CCCC1,82*,0.2,11,0,72*,0.3
CCCCCC(=O)N/N=C(\C)c1ccc(Cl)cc1,32,0.7,-2,0,48,0.5

# Bioassay records: PubChem BioAssay, several laboratories
